Assay outcomes as filed in PubChem BioAssay.
AmpC detergent = inhibitors of E. coli AmpC beta-lactamase with detergent. AmpC hydrolysis of nitrocefin, absorbance 480 nm, 0.01% Triton. P00811. AID 485294. 370,000 compounds, 0.041% hits. Potency, µM (top dose mostly 114 µM), usual class: inhibitors; also: nearly all actives have a fitted effect of over 25% in size
Target sequence (P00811 whole entry, looked up): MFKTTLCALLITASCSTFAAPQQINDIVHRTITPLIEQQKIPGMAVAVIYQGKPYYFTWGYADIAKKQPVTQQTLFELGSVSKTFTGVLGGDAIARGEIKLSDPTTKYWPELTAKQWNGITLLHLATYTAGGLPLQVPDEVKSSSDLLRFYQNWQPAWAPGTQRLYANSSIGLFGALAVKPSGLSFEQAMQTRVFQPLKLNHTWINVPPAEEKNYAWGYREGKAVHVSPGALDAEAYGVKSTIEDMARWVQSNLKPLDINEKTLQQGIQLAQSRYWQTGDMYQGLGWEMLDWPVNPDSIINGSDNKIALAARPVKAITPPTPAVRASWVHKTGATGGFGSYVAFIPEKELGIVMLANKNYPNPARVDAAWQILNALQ
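20 mM phosphate pH 7.0 + 0.01% (detergent screen) or 0.0001% Triton X-100; 5.3 nM AmpC reagent; cpd preinc 15 min RT; nitrocefin (800 uM stock) to start; A480 q20 s × 4 min; Activity was normalised to no-enzyme and no-compound control wells.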
Sm TGR inh = blocks Schistosoma mansoni thioredoxin glutathione reductase. purified TGR, DTNB reduction, TNB absorbance 405 nm. Potency, µM (highest dose often 114 µM), most hits filed as inhibitors. 360,000 compounds, 3% hits; also: nearly all actives have a fitted effect of over 60% in size
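Kinetic colorimetric format: TGR-catalysed, NADPH-driven DTNB reduction monitored via TNB absorbance. Enzyme dispensed at 20 nM; compound exposure 15 min at room temperature before reaction start.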
SARS PLpro yeast = blocks SARS-CoV papain-like protease in a yeast assay | S. cerevisiae expressing SARS-CoV PLpro, growth rescue | Potency, µM (highest dose often 32.9 µM), actives largely listed as activators | 330,000 compounds, 0.19% hits; calls by dose curve; also: nearly all actives have a fitted effect of over 55% in size
Pf growth 48h = P. falciparum growth inhibition at 48 hours (one generation). P. falciparum luciferase growth in erythrocytes, 48 h. Potency, µM (doses to about 28.7 µM), hits mostly inhibitors. 310,000 compounds, 5.9% hits. AID 504832
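Firefly luciferase activity from engineered P. falciparum reports growth; inhibitors lower the luminescent signal. Cultures contained 2% hematocrit erythrocytes at 0.1% final parasitemia.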
AmpC inh no detg = blocks E. coli AmpC beta-lactamase in detergent-free assay | Potency, µM (titrated, usually from 57.1 µM), most hits filed as inhibitors | 330,000 compounds, 0.52% hits | P00811 | AmpC nitrocefin hydrolysis, absorbance 480 nm, 0.0001% Triton; also: nearly all actives have a fitted effect of over 20% in size
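20 mM phosphate pH 7.0 + 0.01% (detergent screen) or 0.0001% Triton X-100; 5.3 nM AmpC reagent; cpd preinc 15 min RT; nitrocefin (800 uM stock) to start; A480 q20 s × 4 min; Activity was normalised to no-enzyme and no-compound control wells.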
Pf growth 96h = P. falciparum growth inhibition at 96 hour, primary screen for plastid delayed-death inhibitors; 320,000 compounds, 6.9% hits; Potency, µM (doses to about 28.7 µM), actives largely listed as inhibitors; P. falciparum luciferase reporter growth, 96 h
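Infected RBCs, 2% Hct / 0.05% parasitemia final; luciferase-reporter P. falciparum; cpd 96 h, 37 C, 5% CO2; luciferase detection reagent; luminescence.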
Numbers stand for hits; - = inactive; ? = inconclusive; . = no result shown; ! = a repeat was not active; [ ] = dose if it differs, or a comment. Sampled rows, rich in hits. Any-hit rate of the full collection: about 12%. Unless noted, calls follow the shape of the dose curve; as a rule, active = well fitted curve in the direction sought with a large enough effect; inconclusive = small, poorly fitted or top-dose-only effect, or another doubt; inactive = no such curve, though single readings can be large; an effect the other way counts as inactive or inconclusive.

SMILES | AmpC detergent | Sm TGR inh | SARS PLpro yeast | Pf growth 48h | AmpC inh no detg | Pf growth 96h
Cc1noc(C)c1CSc1nnc(-c2cc(Cl)ccc2Cl)n1N | - | - | - | - | - | -
CCN(CC(=O)NC1CCS(=O)(=O)C1)S(=O)(=O)c1c(C)c(C)cc(C)c1C (centres undefined) | - | - | - | - | ? | -
Clc1cc(Cl)c(OCC#CI)cc1Cl | . | . | . | ? | . | 13µM
CCNc1c([N+](=O)[O-])c(=O)n(CC)c2ccccc12 | - | - | - | - | - | -
CC1CCCN(C(=O)c2ccc(CSc3nc4ccncc4n3Cc3ccccc3)cc2)C1 (centres undefined) | - | - | . | . | . | .
CCCc1ccccc1OCCNC(C)=O | - | - | - | - | - | 8.3µM
CN1CCC(=C2c3ccccc3C(O)c3ccccc32)CC1 (centres undefined) | - | - | - | - | - | ?
O=C(c1cnc2n(c1=O)CCS2)N1CCCc2ccccc21 | ? | - | - | - | - | -
CCOC(=O)C1CCN(c2cc(=O)n(-c3ccccc3Cl)c(=O)[nH]2)CC1 | - | - | ? | 1.9µM | - | -
O=C(c1cc(-c2cccnc2)nc2ccccc12)N1CCCc2ccccc21 | - | - | - | ? | - | 10µM
Cc1cccc(N(CC(=O)NCc2ccco2)C(=O)CCC(=O)Nc2nccs2)c1 | - | - | - | - | - | -
Cc1cc(NC(=O)CS(=O)(=O)c2cn(Cc3ccc(F)cc3)c3ccccc23)no1 | ? | - | - | . | - | 13µM
Cc1ccsc1/C=N/NC(=O)CNC(=O)c1cccc([N+](=O)[O-])c1C | - | - | - | - | - | -
COc1ccc(C(=O)NCc2ccc3c(c2)CCN3C(=O)c2cccc(C)c2)cc1OC | - | - | . | . | . | .
O=C(c1ccccc1)N1N=C(c2ccccc2O)CC1c1ccccc1 (centres undefined) | - | - | - | 5.9µM | - | ?
COc1cc(NCc2ccccc2)c2ncn(C(C)C)c2c1 | - | - | - | ? | - | ?
O=C(NC(CO)C(=O)OCc1ccccc1)OCc1ccccc1 (centres undefined) | - | - | - | - | - | -
C/C(=N\NC(=O)c1ccccc1OCCOc1ccccc1)c1ccccc1F | ? | - | - | 12µM | - | ?
CCOC(=O)N1CCN(c2cc(=O)n(-c3ccc(C)cc3)c(=O)[nH]2)CC1 | - | - | - | - | - | -
Cc1ccc(-c2noc(-c3nnn(CC(=O)Nc4cc(C)cc(C)c4)c3N)n2)cc1 | - | - | . | . | . | .
Cc1cc(NC(=O)CSc2ccc3nnc(-c4ccccn4)n3n2)no1 | - | - | - | ? | - | 12µM
O=C(OCC1OC(OC(=O)c2cc(O)c(O)c(OC(=O)c3cc(O)c(O)c(O)c3)c2)[C@@H](OC(=O)c2cc(O)c(O)c(OC(=O)c3cc(O)c(O)c(O)c3)c2)C(OC(=O)c2cc(O)c(O)c(OC(=O)c3cc(O)c(O)c(O)c3)c2)C1OC(=O)c1cc(O)c(O)c(OC(=O)c2cc(O)c(O)c(O)c2)c1)c1cc(O)c(O)c(OC(=O)c2cc(O)c(O)c(O)c2)c1 (some centres undefined) | . | . | . | 3.4µM | . | 3µM
Cc1ccc2oc(C(=O)N(Cc3ccc(N(C)C)cc3)C3CCS(=O)(=O)C3)c(C)c2c1 (centres undefined) | - | - | - | ? | - | 4.7µM
NC1=NC(=O)/C(=C\c2ccc(O)c([N+](=O)[O-])c2)S1 | - | - | - | - | - | -[5.75 µM]
CC(C)=CC(=O)O[C@H]1[C@@H]2[C@H](C)C(=O)O[C@@H]2C[C@@H](C)[C@@H]2[C@@H](O)CC(=O)[C@]21C | - | - | - | - | - | -
SMILES | AmpC detergent | Sm TGR inh | SARS PLpro yeast | Pf growth 48h | AmpC inh no detg | Pf growth 96h
CCn1cc(C(=O)NCc2ccco2)c(=O)c2cc(F)c(N3CCN(C(=O)c4ccco4)CC3)cc21 | - | 20µM | - | 7.4µM | - | -
O=C(C1CC1)N1CCc2cc(Br)cc(S(=O)(=O)N3CCN(c4cccc(Cl)c4)CC3)c21 | - | - | . | . | . | .
CC(NC(=O)c1cnc2n(c1=O)CCS2)c1ccccc1 (centres undefined) | ? | - | - | - | - | -
C=C1C(=O)O[C@@H]2C[C@@H](C)[C@@H]3C=CC(=O)[C@@]3(C)[C@@H](O)[C@H]12 | - | 25µM | - | 0.83µM | - | 1µM
OC(CNc1nc2ccccc2s1)c1ccccc1 (centres undefined) | - | - | - | 13µM | - | -
O=C(CSc1ccc2nnc(-c3ccccn3)n2n1)Nc1ccccc1 | - | - | - | 13µM | - | ?
CCCCCCN=C1CC(C)(C)CC(=O)/C1=C(/O)CCC | - | - | - | ? | - | 6.6µM
COCCCNC(=O)CSc1nc(-c2ccc(OC)cc2)[nH]c1-c1ccc(OC)cc1 | - | - | . | . | . | .
Cc1c(C(=O)N(Cc2cccc(Br)c2)C2CCS(=O)(=O)C2)oc2ccc(F)cc12 (centres undefined) | - | - | - | ? | - | 13µM
O=C(c1cc(-c2cccnc2)nc2ccccc12)N1CCN(S(=O)(=O)c2cccs2)CC1 | - | - | - | 12µM | - | 13µM
O=C(CS(=O)(=O)c1cn(Cc2ccc(Cl)cc2)c2ccccc12)N1CCCC1 | ? | - | - | . | - | 8.3µM
Cc1ccc(C2CC(C(F)(F)F)n3ncc(C(=O)NCc4ccco4)c3N2)cc1 (centres undefined) | - | - | - | - | - | .
COc1ccc(C2CC(c3ccc4ccccc4c3OC(C)=O)=NN2C(C)=O)cc1 (centres undefined) | - | - | - | ? | - | -
O=C(C1CC1)N1CCc2cc(Br)cc(S(=O)(=O)N3CCCCCC3)c21 | - | - | - | 1.7µM | - | .
CCc1cc2ccc(C)cc2nc1SCC(=O)Nc1c[nH]c(=O)[nH]c1=O | - | - | - | - | - | -
C=CCN1CC[C@]23c4c5ccc(O)c4O[C@H]2[C@@H](O)C=C[C@H]3[C@H]1C5 | . | . | . | - | . | ?
CC(C)Cc1[nH]c(=O)c(C#N)c2c1COC(C)(C)C2 | ? | - | - | - | - | .
O=C(NNC(=O)c1ccccc1F)c1ccc(Cl)c(S(=O)(=O)N2CCOCC2)c1 | - | - | - | - | - | -
CCCCCCCCNC(C)C(O)c1ccc(SC(C)C)cc1 (centres undefined) | - | - | - | 1.9µM | - | 0.93µM!
Cc1cc(NC(=O)CN(C)S(=O)(=O)c2ccc3c(c2)CCC(=O)N3)ccc1Br | - | - | . | . | . | .
COc1cc(/C=N/NC(=O)c2cccc([N+](=O)[O-])c2)ccc1OCc1ccccc1 | - | - | - | 17µM | - | 9.3µM
c1coc(CNc2c3c(nc4ncnn24)CCC3)c1 | - | -[11.4 µM] | - | . | - | -
COc1ccc(C2CC(c3cccs3)=NN2C(=O)CCl)cc1OC (centres undefined) | ? | 4.5µM | - | ? | - | ?
